Hits are enriched below; roughly 12% of the tested compounds scored in any of these assays.
Sfp inh: Sfp phosphopantetheinyl transferase inhibition. Potency, µM, without a hit: largest response in the series, negative = inhibition, most hits filed as inhibitors. Q9F4F7. Biochemical Sfp PPTase activity, qHTS. hit rate 3.5% among 310,000. AID 1490;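 further: the enzyme is Sfp with the accession as filed and its product quenches rhodamine fluorescence; potency means the concentration at half of the fitted maximal effect; 0% = enzyme reaction without inhibitor and -100% = no enzyme wells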
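Sfp 15 nM + cpd, 15 min RT; start w/ rhodamine-CoA 5 uM, BHQ-2-YbbR 12.5 uM (final); 50 mM Hepes pH 7.6, 10 mM MgCl2, 0.01% NP-40, 0.01% BSA; read 525/598 nm at 0 and 30 min.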
HP1b binding inh: blocks HP1-beta chromodomain binding to methylated histone tails. P83916. AlphaScreen HP1-beta / biotin-H3K9me3 peptide binding. Potency, µM (highest dose often 114 µM), for inactives: at the top dose activity change, negative = inhibition, most hits filed as inhibitors. hit rate 0.56% among 390,000. AID 540317; further: potency means the concentration at half of the fitted maximal effect; nearly all actives have a fitted effect of over 70% in size
Target sequence (P83916 whole entry, looked up): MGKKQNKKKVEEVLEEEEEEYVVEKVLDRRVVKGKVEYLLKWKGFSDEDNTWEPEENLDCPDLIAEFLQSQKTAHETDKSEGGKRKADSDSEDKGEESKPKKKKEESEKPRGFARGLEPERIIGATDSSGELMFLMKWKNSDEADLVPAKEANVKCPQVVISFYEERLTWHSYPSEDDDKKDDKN
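AlphaScreen: HP1-beta (50 nM) preformed 30 min with biotin-H3(1-18)K9me3 peptide (50 nM) in PBS pH 7.4, 0.01% Tween-20. Compound added for 30 min at RT, then streptavidin donor/nickel chelate acceptor beads (10 ug/mL) for 30 min.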
JMJD2A Tudor inh: JMJD2A Tudor domain (human) inhibition; Potency, µM (top dose mostly 114 µM), without a hit: top-dose activity change, negative = inhibition, most hits filed as inhibitors; AID 504339; O75164; AlphaScreen JMJD2A-Tudor / H3K4me3 peptide binding; hit rate 4.4% among 390,000; further: potency means the concentration at half of the fitted maximal effect; on the % scale 0 is the no-effect control and ±100 the full control effect; nearly all actives have a fitted effect of over 50% in size
G9a block: inhibitors of human histone lysine methyltransferase G9a; Potency, µM (series often up to 102 µM), inactives show at the highest dose activity, negative = inhibition, hits mostly inhibitors; hit rate 8.8% among 350,000; G9a H3K9 monomethylation, AlphaScreen, 2 h; Q96KQ7; further: potency means the concentration at half of the fitted maximal effect; on the % scale 0 is the no-effect control and ±100 the full control effect; nearly all actives have a fitted effect of over 75% in size
Target sequence (Q96KQ7 913-1193 limits assumed): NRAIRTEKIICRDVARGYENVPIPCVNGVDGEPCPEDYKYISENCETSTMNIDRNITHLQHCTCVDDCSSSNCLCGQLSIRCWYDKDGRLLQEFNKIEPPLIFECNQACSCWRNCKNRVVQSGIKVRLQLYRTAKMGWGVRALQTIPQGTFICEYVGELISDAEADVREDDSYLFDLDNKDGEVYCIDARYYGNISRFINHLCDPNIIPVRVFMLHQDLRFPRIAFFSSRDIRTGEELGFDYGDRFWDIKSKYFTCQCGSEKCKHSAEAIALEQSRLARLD
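Signal arises when biotinylated H3K9 peptide, once monomethylated, bridges streptavidin donor and antibody-captured acceptor beads. Enzyme at 20 nM was preincubated 15 min with test compounds; peptide 500 nM and SAM 20 uM then reacted for 2 h.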
BAZ2B block: blocks human BAZ2B; Q9UIF8; AlphaScreen BAZ2B-H3K14Ac peptide displacement; Potency, µM (highest dose often 114 µM), inactives show at the top dose activity change, negative = inhibition, actives largely listed as inhibitors; hit rate 4.4% among 360,000; further: potency means the concentration at half of the fitted maximal effect; on the % scale 0 is the no-effect control and ±100 the full control effect; nearly all actives have a fitted effect of over 60% in size
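Protein-peptide AlphaScreen: BAZ2B 50 nM, b-H3K14Ac 50 nM, 1x PBS pH 7.4 + 0.01% Tween-20. Preincubation 30 min RT; cpd 30 min RT (top 110 uM); beads 20 min RT, light-protected.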
Sfp PPTase conf: confirmation of Bacillus subtilis Sfp PPTase inhibitors; Potency, µM (series often up to 114 µM), for the others: at the highest dose activity change, negative = inhibition, usual class: inhibitors; hit rate 79% among 380; AID 2701; Sfp PPTase enzymatic assay, qHTS titration; shares compounds with Sfp inh;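 further: potency means the concentration at half of the fitted maximal effect; plate controls were uninhibited Sfp reaction for no effect and no enzyme control for full effect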
Target sequence (Q9F4F7 whole entry, looked up): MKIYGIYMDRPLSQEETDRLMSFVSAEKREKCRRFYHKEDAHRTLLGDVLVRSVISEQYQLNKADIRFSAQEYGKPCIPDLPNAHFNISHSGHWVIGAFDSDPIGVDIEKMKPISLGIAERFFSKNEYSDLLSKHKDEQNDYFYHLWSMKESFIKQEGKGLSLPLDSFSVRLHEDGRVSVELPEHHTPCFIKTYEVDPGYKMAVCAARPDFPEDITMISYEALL
Sfp gel assay: Inhibits B. subtilis Sfp phosphopantetheinylation; hit rate 20% among 210; AID 2707; Potency, µM, hits mostly inhibitors; purified Sfp, gel-based phosphopantetheinylation read-out; shares compounds with Sfp inh;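 active means potency below 100 µM; inconclusive means dose-dependent response but potency above 100 µM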;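 further: band intensities scaled against SCH202676 control wells before curve fitting; potency is an IC50 for inhibitors of Sfp transfer activity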
An asterisk follows results filed as active; i = inactive; ? = inconclusive; · = no result given; ! = not confirmed by another sample; [ ] = another dose, or the depositor's remark. Unless noted, the call rests on the fitted dose curve; in most records, active means well fitted curve in the direction sought with a large enough effect; inconclusive means small, poorly fitted or top-dose-only effect, or another doubt; inactive means no such curve, though single readings can be large; an effect the other way counts as inactive or inconclusive.

SMILES	Sfp inh	HP1b binding inh	JMJD2A Tudor inh	G9a block	BAZ2B block	others
COc1ccccc1/C=c1\sc2nc(-c3ccco3)nn2c1=O	2µM*	50µM*	18µM*	20µM*	35µM*	Sfp PPTase conf=42µM*;Sfp gel assay=?
Cc1nc2nc(C)c(NS(=O)(=O)c3ccc(F)cc3)c(=O)n2[nH]1	·	34%	3%	-1%[59 µM]	-11%
CCN1CCN(C(=S)c2ccc(O)cc2)CC1	2.8µM*	-10%	-9%	6.3µM*	-28%	Sfp PPTase conf=8.3µM*
COC(=O)c1c(N2C(=O)CC(Sc3ccccc3C(=O)O)C2=O)sc2c1CCCC2 (stereo unspecified)	1.6µM*	7%	-29%	1.4µM*	50µM*	Sfp PPTase conf=33µM*
Cc1cc(C(=O)COc2ccc(Cl)cc2Br)c(C)n1C	-2%	?	?	-50%	-37%
CCOc1ccc(NC(=O)c2nn(C)c3c2CS(=O)(=O)c2ccccc2-3)cc1	·	15%	-13%	?	-26%
O=[N+]([O-])c1cc(N=Nc2ccc3ccccc3c2)ccc1O	11%	-17%	?	3.2µM*	?
CS(=O)(=O)c1ncc(N(Cc2ccco2)Cc2cccs2)c(C(=O)Nc2ccccc2F)n1	·	7%	-31%	?	-23%
CC(=O)N1CCc2cc(S(=O)(=O)NC(Cc3ccccc3)C(=O)Nc3ccc(C)cc3C)ccc21 (stereo unspecified)	·	14%	-21%	-13%[59 µM]	·
Cc1ccc(-c2nnc(Nc3cccc(Br)c3)c3ccccc23)cc1S(=O)(=O)N1CCN(C)CC1	·	3%	?	-51%[59 µM]	?
Cc1ccc(-n2nc3c(=O)n(CCCC(=O)NCCN4CCN(C)CC4)nc(C)c3c2C)cc1	9%	19%	-10%	19%[0.0925 µM]	4%
c1ccc(CSc2nnc(-c3ccco3)n2Cc2ccco2)cc1	4µM*	-1%	-32%	50µM*	?	Sfp PPTase conf=33µM*
CN(C)c1ccc(C(C(=O)NCC2CCCO2)N(Cc2ccccc2)C(=O)c2snc(C(N)=O)c2N)cc1 (stereo unspecified)	10%	-8%	?	-20%	?
NC(CO)C(=O)NNCc1ccc(O)c(O)c1O (stereo unspecified)	6.3µM*!	?	10µM*	1.4µM*	4.5µM*	Sfp PPTase conf=11µM*
CN1/C(=C/C2CC(=O)N(c3cccc4ccccc34)C2=O)C(C)(C)c2ccccc21 (stereo unspecified)	1%	15%	-25%	?	?
CCOC(=O)CC(CC(C)=O)C(=O)OCC (stereo unspecified)	-13%	·	·	·	·
Cc1nc(-c2ccc(F)cc2)c(CC(=O)N(C)CC(=O)Nc2ccc(Cl)c(C(F)(F)F)c2)s1	·	19%	?	·	·
O=C(Cc1ccc(F)cc1)N1CCC(c2nc3c(nnn3Cc3ccc(Cl)cc3)c(=O)[nH]2)CC1	·	28%	-20%	0%[59 µM]	-18%
Cc1cc(SCC(=O)NN)c2cc(Br)ccc2n1	22µM*	25%	-32%	·	?	Sfp PPTase conf=?
N#C/C(=C/c1ccc(N2CCOCC2)o1)c1ccc(Br)cc1	2.8µM*	?	56µM*	7.9µM*	45µM*	Sfp PPTase conf=12µM*;Sfp gel assay=6.2µM*
CN(C)c1ccc(C(=S)N2CCN(Cc3ccccc3)CC2)cc1	2.2µM*	?	56µM*	8.9µM*	35µM*	Sfp PPTase conf=12µM*
C[C@](N)(Cc1ccc(O)c(O)c1)C(=O)O	13µM*	?	20µM*	0.45µM*!	16µM*	Sfp PPTase conf=21µM*;Sfp gel assay=i
CC(C)c1ccc(S(=O)(=O)c2nnn3c2nc(NC2CCCC2)c2sccc23)cc1	·	-4%	-23%	-2%[59 µM]	-10%
COc1ccc(S(=O)(=O)O)cc1P(=O)(c1ccccc1)c1ccccc1	17%	16%	-17%	3%	-13%
CCOP(=O)(OCC)C(Nc1cccc(C(F)(F)F)c1)c1ccc(F)cc1 (stereo unspecified)	5%	47%	-10%	15%[59 µM]	10%
SMILES	Sfp inh	HP1b binding inh	JMJD2A Tudor inh	G9a block	BAZ2B block	others
CN1CCN(C(=S)c2ccc(Br)cc2)CC1	1.3µM*	-21%	-24%	20µM*	-10%	Sfp PPTase conf=13µM*
O=c1c2c3nc4ccccc4nc3n(Cc3ccccc3)c2ncn1Cc1ccco1	2.8µM*	12%	-30%	?	50µM*	Sfp PPTase conf=5.9µM*
Cc1ccc(C(=O)NC(=S)Nc2ccc(-c3ccc(CO)o3)cc2)cc1	7.1µM*	-9%	?	?	·	Sfp PPTase conf=8.3µM*
CN(C)c1ncc2nc(-c3cccc(C#N)c3)c(=O)n(CCC#N)c2n1	12%	·	·	2%[0.501 µM]	·
CCOC(=O)c1cccc(NC(=O)C2CCN(S(=O)(=O)c3c(C)noc3/C=C/c3ccc(C)cc3)CC2)c1	·	25%[57 µM]	-3%	-3%[59 µM]	-3%
C/C=C\c1ccc(OC)cc1	26%	·	·	31%[59 µM]	·
Cc1noc(NS(=O)(=O)c2ccc(NC(=O)c3ccc(Br)cc3)cc2)c1C	·	5%	-24%	-9%[59 µM]	-6%
CCN(CC)c1ccc(-n2cc3c(=O)n(C)c(=O)n(C)c3c2)cc1	-12%	32µM*	56µM*	-39%[12.7 µM]	32µM*
CC12CCC(C[N+](C)(C)C1)C2(C)C (stereo unspecified)	-6%	-26%	22µM*	?	-8%
Cc1ccc(OCCSc2nc3ccccc3n2CC(=O)N2CCCCC2)cc1C	·	-1%	-33%	13µM*	-35%
Cc1ccc(NC(=S)N2CCC(c3ccc(C)cc3)C2)cc1 (stereo unspecified)	32µM*	-21%	-25%	10µM*	1%	Sfp PPTase conf=37µM*;Sfp gel assay=?
CC(C)C(C)NC(=O)CSc1nc2scc(-c3ccco3)c2c(=O)n1-c1ccccc1 (stereo unspecified)	4.5µM*	21%	-25%	10%[12.7 µM]	-7%	Sfp PPTase conf=30µM*;Sfp gel assay=?
CCOc1cc(CNc2ccc(N(C)C)cc2)cc(Br)c1OCC(=O)NC(C)(C)C	3.5µM*	14µM*	40µM*	5µM*	14µM*	Sfp PPTase conf=?;Sfp gel assay=?
Cc1ccc2c(c1)C(N1CCCC1=O)CC(c1ccco1)N2 (stereo unspecified)	40µM*	-10%	21%[11.4 µM]	10µM*	-38%	Sfp PPTase conf=26µM*;Sfp gel assay=i
Cc1ccccc1CN1C(=O)c2ccccc2Sc2ccc(C(=O)N3CCOCC3)cc21	·	29%	-16%	-23%[59 µM]	-15%
Oc1c(C(c2ccccc2F)N2CCN(Cc3ccccc3)CC2)sc2nc(-c3ccco3)nn12 (stereo unspecified)	·	31%	?	-34%[59 µM]	?
CSc1ccc(-c2ccco2)nn1	32µM*	32%	-3%	32µM*	-22%
CCOc1ccccc1CNc1ccc(O)cc1	10µM*	?	56µM*	-137%[59 µM]	35µM*	Sfp PPTase conf=11µM*;Sfp gel assay=i

Screening data: PubChem BioAssay, National Center for Advancing Translational Sciences (NCATS)
